About 83,000 compounds went through this panel and 20% of them were active in at least one assay; those are over-represented in the sample as a whole.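 Compound tested at a single concentration for 48 hours in 96-well plates; a percent growth value below 10 was scored as active.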 Values without a mark were called inactive.
Test system: M14 melanoma
Experiment: NCI-60 one-dose screen, 48 h (100 = growth as untreated, 0 = no growth, -100 = all killed)
Settings: 10 µM
Procedure: Growth inhibition of the M14 human tumor cell line is measured as a screen for anti-cancer activity. Cells are grown in 96 well plates and exposed to the test compound for 48 hours. Compounds are tested at a single concentration, which is 10^-5 M for most compounds. The reported endpoint is percent growth (GI% or GIPRCNT), where numbers from 0 - 100% represent growth inhibition, and numbers from -100% - 0 represent cell death. For example, a value of 40 represents 60% growth inhibition. A value of 0 means no net growth occurred over the course of the experiment. A value of -40 indicates 40% of cells at the beginning of the experiment died by the end of the experiment. A value of -100 means all cells are dead at the end of the experiment.
NCI-60 Human Tumor Cell Lines Screen was performed using the standard one-dose NCI protocol, which is described in more detail at https://dtp.cancer.gov/discovery_development/nci-60/default.htm.
Compounds with GIPRCNT values below 10 were considered active. Activity score was based on GIPRCNT using the following formula: […]
Score is 0 for GIPRCNT values of 100 or above, 50 for GIPRCNT values of 0, and 100 for GIPRCNT values of -100.

Q: `N#CC1(Nc2ccc3c4c(cccc24)CC3)CCCCC1` was tested. Which growth did it give?
A: 113%

Q: Which growth does the source give for `CCOC(=O)/C(C#N)=C/c1cccc(C)c1` here?
A: 97.4%

Q: `CCOC(=O)C/C(C)=N\O` was tested. Which growth did it give?
A: 101%

Q: With `CCN=c1cc2sc3cc(NCC)c(C)cc3nc-2cc1C` as the compound, how does the growth read?
A: 21.4%

Q: Which growth does the source give for `C=CCNc1nnc(C)s1` here?
A: 103%

Q: `CC(=O)c1c[nH]c2ccccc12` was tested. Which growth did it give?
A: 102%

Q: How did the growth turn out when `COc1cc(C2NC(=O)C(C#N)=C(Nc3cccc(C)c3)S2)ccc1O` (stereo not given) was run?
A: 101%

Q: `OCCN(CCO)C(=S)S` was tested. Which growth did it give?
A: 108%

Q: With `NNc1ccccc1C(=O)O` as the compound, how does the growth read?
A: 110%

Q: With `O=C(O)COCC(=O)O` as the compound, how does the growth read?
A: 111%

Q: How did the growth turn out when `O=[N+]([O-])c1ccc(CO)cc1` was run?
A: 103%

Q: Which growth does the source give for `Cc1ccc(C(=O)N/N=C/c2ccc3c(c2)OCO3)cc1` here?
A: 93%

Q: With `CC1CCC2C(C)(C)C3CC12CC1OC13C` (stereo not given) as the compound, how does the growth read?
A: 109%

Q: `Cc1nc2c(ccc3ccccc32)s1` was tested. Which growth did it give?
A: 98.5%

Q: With `Cc1ccc(/C=C2\SC(=S)N(c3ccc(F)cc3)C2=O)o1` as the compound, how does the growth read?
A: 87.5%

Q: For `C=CCCCCCCCCCOC(C)=O`, which growth is on record?
A: 104%

Q: Which growth does the source give for `CCC/C=C(\C)C(C)(C#N)C(=O)OCC` (stereo not given) here?
A: 116%

Q: For `CC(=O)OCC1OC(OC2=C(CC=C(C)C)C(=O)c3ccccc3C2=O)C(OC(C)=O)C(OC(C)=O)C1OC(C)=O` (stereo not given), which growth is on record?
A: 46.8%

Q: Which growth does the source give for `Cc1ccc(S(=O)(=O)O)c(C)c1` here?
A: 101%

Q: How did the growth turn out when `CCOC(=O)c1ccc(Nc2sc(C(=O)c3cccc([N+](=O)[O-])c3)c(N)c2C#N)cc1` was run?
A: 24%

Q: Which growth does the source give for `COCCOCCCl` here?
A: 101%

Q: With `CN(C)CCC(=O)c1ccc(O)cc1` as the compound, how does the growth read?
A: 104%

Q: For `CCCCCCCO`, which growth is on record?
A: 98.5%

Q: Which growth does the source give for `Cc1ccc(N)cc1[N+](=O)[O-]` here?
A: 99.8%

Q: How did the growth turn out when `CS(=O)CC1=NC(=N)N=C1CS(C)=O` (stereo not given) was run?
A: 105%

Q: How did the growth turn out when `CC(=O)Cc1cc(-c2cc(CC(C)=O)[nH]n2)n[nH]1` was run?
A: 99.5%

Q: How did the growth turn out when `CCOC(=O)C(=O)C=P(c1ccccc1)(c1ccccc1)c1ccccc1` was run?
A: 109%

Q: For `c1ccc2c(c1)Sc1ccccc1S2`, which growth is on record?
A: 103%

Q: Which growth does the source give for `O=C(Cc1ccccc1)Cc1ccccc1` here?
A: 102%

Q: How did the growth turn out when `C#CC(C(C)C)N(CCO)CCCC` (stereo not given) was run?
A: 108%

Q: `COc1ccc(C(C)C=O)cc1` (stereo not given) was tested. Which growth did it give?
A: 109%

Q: How did the growth turn out when `CC(C)(N)COS(=O)(=O)O` was run?
A: 98.1%

Q: With `O=C(Nc1ccccc1C(=O)NCC1CC1)c1cccs1` as the compound, how does the growth read?
A: 103%

Q: With `O=C(O)CSCSCC(=O)O` as the compound, how does the growth read?
A: 108%

Q: Which growth does the source give for `Cc1ccccc1N=C(c1ccccc1)C1C(=O)c2ccccc2C1=O` here?
A: 78%

Q: With `CC(=O)OCCO` as the compound, how does the growth read?
A: 105%

Q: Which growth does the source give for `O=C(CN1CCNCC1)N1CCOCC1` here?
A: 103%

Q: Which growth does the source give for `C=C[Si](OC(C)=O)(OC(C)=O)OC(C)=O` here?
A: 99.5%

Q: With `COCCCC/C(=N\OCCN)c1ccc(C(F)(F)F)cc1` as the compound, how does the growth read?
A: 109%

Q: How did the growth turn out when `CC[N+](C)(CC)CCO` was run?
A: 104%
